compound: CN[C@@H]1C[C@H]2O[C@@](C)([C@@H]1OC)n1c3ccccc3c3c4c(c5c6ccccc6n2c5c31)C(=O)NC4 [staurosporine]; assay: log2 fold change of tryptic peptide abundance, ligand vs vehicle (limited proteolysis) (log2 ratio); higher = more trypsin-susceptible (destabilized); conditions: ligand concentration: 20 uM; sample: K562 cleared lysate; digestion: 4 min, 22 C (HT-PELSA RT4min, Orbitrap Astral)

Chain of UniProt P55884 (P55884 whole entry): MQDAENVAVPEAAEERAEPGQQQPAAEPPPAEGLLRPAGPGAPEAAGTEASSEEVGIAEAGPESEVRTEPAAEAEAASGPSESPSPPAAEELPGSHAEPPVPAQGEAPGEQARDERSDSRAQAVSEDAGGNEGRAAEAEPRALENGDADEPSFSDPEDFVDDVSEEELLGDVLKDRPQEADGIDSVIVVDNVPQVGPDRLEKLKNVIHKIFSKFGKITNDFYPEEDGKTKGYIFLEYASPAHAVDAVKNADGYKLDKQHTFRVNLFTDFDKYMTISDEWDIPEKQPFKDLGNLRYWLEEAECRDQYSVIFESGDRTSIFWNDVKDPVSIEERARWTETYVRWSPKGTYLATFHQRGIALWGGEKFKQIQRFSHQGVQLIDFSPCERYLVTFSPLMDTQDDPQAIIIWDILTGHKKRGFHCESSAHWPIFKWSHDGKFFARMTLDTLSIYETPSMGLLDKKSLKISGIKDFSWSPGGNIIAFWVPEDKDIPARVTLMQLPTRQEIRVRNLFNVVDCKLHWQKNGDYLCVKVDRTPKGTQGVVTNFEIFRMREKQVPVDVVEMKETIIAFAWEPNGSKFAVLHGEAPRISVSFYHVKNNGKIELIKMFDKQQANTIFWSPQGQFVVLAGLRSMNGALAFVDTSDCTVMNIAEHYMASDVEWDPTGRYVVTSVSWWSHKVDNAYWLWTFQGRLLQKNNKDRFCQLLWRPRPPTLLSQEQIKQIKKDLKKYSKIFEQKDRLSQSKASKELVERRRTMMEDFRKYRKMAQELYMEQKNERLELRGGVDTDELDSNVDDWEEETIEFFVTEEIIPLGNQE
Chain of UniProt Q0VDG4 (Q0VDG4 whole entry): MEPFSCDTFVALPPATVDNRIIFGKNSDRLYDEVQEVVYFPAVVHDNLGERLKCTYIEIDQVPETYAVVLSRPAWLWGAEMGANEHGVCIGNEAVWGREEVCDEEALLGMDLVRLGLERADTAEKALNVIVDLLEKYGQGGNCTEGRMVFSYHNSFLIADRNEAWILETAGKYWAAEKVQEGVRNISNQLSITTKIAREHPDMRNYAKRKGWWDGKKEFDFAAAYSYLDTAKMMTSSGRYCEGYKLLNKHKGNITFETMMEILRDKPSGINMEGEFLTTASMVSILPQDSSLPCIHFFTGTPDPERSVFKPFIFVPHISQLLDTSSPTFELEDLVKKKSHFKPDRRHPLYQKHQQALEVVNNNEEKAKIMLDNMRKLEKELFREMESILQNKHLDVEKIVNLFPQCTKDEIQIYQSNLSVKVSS
Chain of UniProt Q9Y3A2 (Q9Y3A2 whole entry): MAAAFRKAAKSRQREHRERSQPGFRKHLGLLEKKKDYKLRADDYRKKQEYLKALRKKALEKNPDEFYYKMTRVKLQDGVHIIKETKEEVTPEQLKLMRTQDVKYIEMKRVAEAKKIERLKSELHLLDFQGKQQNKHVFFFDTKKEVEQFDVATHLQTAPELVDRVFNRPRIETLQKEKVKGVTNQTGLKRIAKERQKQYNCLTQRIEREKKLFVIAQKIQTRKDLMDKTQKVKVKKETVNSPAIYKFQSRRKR
Chain of UniProt Q13470 (Q13470 whole entry): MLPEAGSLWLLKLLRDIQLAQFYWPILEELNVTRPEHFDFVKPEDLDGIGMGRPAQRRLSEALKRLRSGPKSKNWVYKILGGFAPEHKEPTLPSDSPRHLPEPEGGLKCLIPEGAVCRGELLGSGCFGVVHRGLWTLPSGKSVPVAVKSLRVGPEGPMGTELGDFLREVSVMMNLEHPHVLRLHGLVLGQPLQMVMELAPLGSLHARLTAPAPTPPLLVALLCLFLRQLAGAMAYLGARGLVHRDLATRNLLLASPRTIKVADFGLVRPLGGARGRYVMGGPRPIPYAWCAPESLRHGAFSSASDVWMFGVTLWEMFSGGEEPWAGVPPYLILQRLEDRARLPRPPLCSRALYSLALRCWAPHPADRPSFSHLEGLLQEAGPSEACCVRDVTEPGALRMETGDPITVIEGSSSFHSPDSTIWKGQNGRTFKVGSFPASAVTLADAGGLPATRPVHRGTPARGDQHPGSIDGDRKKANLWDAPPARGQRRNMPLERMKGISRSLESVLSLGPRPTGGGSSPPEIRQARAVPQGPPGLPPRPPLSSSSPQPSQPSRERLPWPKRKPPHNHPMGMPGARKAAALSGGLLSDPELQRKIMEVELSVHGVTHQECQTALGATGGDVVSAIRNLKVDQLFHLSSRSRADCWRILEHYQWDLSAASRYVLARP
Chain of UniProt P15056 (P15056 whole entry): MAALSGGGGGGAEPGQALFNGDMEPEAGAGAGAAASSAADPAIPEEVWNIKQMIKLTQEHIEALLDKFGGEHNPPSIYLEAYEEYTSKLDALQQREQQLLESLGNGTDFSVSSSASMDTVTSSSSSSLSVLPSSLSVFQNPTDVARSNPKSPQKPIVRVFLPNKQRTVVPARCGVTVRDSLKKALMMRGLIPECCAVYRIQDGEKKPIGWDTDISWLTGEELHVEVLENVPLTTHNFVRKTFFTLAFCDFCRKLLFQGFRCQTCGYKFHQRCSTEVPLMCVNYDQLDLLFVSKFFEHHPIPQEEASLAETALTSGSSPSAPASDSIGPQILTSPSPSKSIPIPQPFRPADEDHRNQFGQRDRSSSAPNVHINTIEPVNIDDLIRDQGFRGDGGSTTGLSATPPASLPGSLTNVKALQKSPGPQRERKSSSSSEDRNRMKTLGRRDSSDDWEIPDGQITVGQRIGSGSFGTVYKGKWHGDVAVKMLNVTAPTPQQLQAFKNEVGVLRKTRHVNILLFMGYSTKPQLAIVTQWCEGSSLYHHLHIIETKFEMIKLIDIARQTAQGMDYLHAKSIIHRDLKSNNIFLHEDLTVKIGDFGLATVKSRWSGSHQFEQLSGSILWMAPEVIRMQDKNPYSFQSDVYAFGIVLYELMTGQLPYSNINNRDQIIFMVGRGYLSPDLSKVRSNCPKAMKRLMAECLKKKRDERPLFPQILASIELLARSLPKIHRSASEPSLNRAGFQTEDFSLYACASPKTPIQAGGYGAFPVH
Chain of UniProt Q00537 (Q00537 whole entry, looked up): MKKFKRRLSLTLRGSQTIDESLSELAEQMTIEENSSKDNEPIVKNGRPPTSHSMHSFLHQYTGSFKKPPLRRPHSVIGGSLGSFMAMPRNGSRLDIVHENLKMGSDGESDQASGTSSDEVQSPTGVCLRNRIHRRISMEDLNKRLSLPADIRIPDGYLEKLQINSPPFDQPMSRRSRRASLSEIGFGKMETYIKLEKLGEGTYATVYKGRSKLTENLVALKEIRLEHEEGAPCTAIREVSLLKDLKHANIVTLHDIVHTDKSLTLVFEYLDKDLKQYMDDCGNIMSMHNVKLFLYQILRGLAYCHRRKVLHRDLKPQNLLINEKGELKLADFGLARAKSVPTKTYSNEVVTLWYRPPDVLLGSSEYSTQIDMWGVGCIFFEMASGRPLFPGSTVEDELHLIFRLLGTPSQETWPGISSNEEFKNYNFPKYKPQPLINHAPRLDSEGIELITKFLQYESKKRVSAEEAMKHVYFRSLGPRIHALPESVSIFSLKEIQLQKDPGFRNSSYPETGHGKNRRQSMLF
Chain of UniProt P36551 (P36551 whole entry): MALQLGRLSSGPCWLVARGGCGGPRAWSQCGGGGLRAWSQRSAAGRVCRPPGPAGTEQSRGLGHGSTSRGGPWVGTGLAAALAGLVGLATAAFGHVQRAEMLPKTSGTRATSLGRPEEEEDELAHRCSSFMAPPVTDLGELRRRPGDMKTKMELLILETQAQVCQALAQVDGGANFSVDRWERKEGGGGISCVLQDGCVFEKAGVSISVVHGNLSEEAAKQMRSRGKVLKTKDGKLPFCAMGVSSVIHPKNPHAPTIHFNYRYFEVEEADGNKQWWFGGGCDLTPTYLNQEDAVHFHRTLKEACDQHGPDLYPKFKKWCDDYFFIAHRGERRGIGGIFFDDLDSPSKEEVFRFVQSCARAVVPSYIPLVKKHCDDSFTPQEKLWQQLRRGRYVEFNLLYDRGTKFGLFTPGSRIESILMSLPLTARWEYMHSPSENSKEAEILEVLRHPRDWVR
Chain of UniProt Q96RU2 (Q96RU2 whole entry): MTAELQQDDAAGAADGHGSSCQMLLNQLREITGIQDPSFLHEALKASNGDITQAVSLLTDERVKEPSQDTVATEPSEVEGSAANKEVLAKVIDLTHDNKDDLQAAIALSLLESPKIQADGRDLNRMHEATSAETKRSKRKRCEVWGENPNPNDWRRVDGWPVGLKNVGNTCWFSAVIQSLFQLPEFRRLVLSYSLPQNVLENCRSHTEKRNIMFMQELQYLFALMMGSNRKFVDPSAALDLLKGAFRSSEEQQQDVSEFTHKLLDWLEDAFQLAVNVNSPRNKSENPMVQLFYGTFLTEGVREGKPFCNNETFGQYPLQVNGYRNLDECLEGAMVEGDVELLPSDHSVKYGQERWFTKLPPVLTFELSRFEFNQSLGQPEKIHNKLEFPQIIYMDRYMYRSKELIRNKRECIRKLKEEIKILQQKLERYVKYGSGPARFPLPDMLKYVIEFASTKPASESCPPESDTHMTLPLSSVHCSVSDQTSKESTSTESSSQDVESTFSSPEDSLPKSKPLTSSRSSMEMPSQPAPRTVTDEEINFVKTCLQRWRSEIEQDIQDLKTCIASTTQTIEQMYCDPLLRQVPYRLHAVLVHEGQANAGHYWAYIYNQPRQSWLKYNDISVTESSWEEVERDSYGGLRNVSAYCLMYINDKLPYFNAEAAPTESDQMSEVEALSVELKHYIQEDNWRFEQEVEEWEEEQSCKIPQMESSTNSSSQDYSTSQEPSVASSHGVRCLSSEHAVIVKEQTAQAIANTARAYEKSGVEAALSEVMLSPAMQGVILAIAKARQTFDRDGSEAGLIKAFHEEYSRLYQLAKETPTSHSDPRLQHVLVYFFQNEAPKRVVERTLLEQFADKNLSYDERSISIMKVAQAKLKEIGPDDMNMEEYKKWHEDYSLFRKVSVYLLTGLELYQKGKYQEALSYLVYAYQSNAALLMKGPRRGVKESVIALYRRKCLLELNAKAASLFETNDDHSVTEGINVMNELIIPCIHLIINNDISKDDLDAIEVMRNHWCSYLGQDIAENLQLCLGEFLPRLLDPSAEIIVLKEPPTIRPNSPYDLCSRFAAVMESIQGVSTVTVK

| Target | log2 fold change |
| --- | --- |
| UniProt Q13188 (peptide sequence: AIFMIPTNPPPTFR, peptide start residue: 232) | -3.02 |
| ULK1 (peptide sequence: LFLQQIAGAMR, peptide start residue: 117) (UniProt O75385) | -1.62 |
| EIF2AK4 (peptide sequence: DLKPVNIFLDSDDHVK, peptide start residue: 848) (UniProt Q9P2K8) | -1.33 |
| BRAF (peptide sequence: GYLSPDLSK, peptide start residue: 525) (UniProt P15056) | 0.499 |
| CEP170 (peptide sequence: SDSEATISR, peptide start residue: 1165) (UniProt Q5SW79) | 0.41 |
| TAGLN2 (peptide sequence: TLMNLGGLAVAR, peptide start residue: 128) (UniProt P37802) | 0.271 |
| UniProt Q00537 (peptide sequence: LGEGTYATVYK, peptide start residue: 171) | -2.88 |
| USP28 (peptide sequence: FVDPSAALDLLK, peptide start residue: 232) (UniProt Q96RU2) | 0.578 |
| OSBPL3 (peptide sequence: YWSTNAHEIEGTVFDR, peptide start residue: 727) (UniProt Q9H4L5) | -1.33 |
| UniProt P62913 (peptide sequence: KLCLNICVGESGDR, peptide start residue: 19) | -0.237 |
| UTP11 (peptide sequence: SELHLLDFQGK, peptide start residue: 121) (UniProt Q9Y3A2) | -1.12 |
| TNK1 (peptide sequence: VADFGLVRPLGGAR, peptide start residue: 261) (UniProt Q13470) | -3.64 |
| PRDX1 (peptide sequence: KQGGLGPMNIPLVSDPKR, peptide start residue: 93) (UniProt Q06830) | 0.253 |
| HAT1 (peptide sequence: CNTNTAIELK, peptide start residue: 27) (UniProt O14929) | 0.602 |
| MAP3K4 (peptide sequence: DFLSHCLESDPK, peptide start residue: 1576) (UniProt Q9Y6R4) | -1.49 |
| PRKAR1A (peptide sequence: ILMGSTLR, peptide start residue: 234) (UniProt P10644) | 0.333 |
| GEMIN5 (peptide sequence: MLSTFKELFSEK, peptide start residue: 1352) (UniProt Q8TEQ6) | -1 |
| THRAP3 (peptide sequence: SYSPAHNR, peptide start residue: 53) (UniProt Q9Y2W1) | 2.27 |
| SCRN3 (peptide sequence: IMLDNMR, peptide start residue: 369) (UniProt Q0VDG4) | 0.327 |
| UniProt Q8N4C8 (peptide sequence: GNALKEDCIAYICR, peptide start residue: 122) | -0.573 |
| UniProt P78527 (peptide sequence: GYGLFAGPCK, peptide start residue: 365) | 0.189 |
| UniProt Q15418 (peptide sequence: DILADVNHPFVVK, peptide start residue: 114) | -1.43 |
| CPOX (peptide sequence: EAEILEVLR, peptide start residue: 439) (UniProt P36551) | -1.06 |
| UniProt O75494 (peptide sequence: SFDYNYR, peptide start residue: 133) | 0.608 |
| UniProt Q2VIR3 (peptide sequence: FKNELER, peptide start residue: 69) | 0.555 |
| DCUN1D5 (peptide sequence: SMLALLLGR, peptide start residue: 164) (UniProt Q9BTE7) | 1.45 |
| SRPK1 (peptide sequence: HFTEDIQTR, peptide start residue: 507) (UniProt Q96SB4) | -1.75 |
| UniProt Q9NYV4 (peptide sequence: EIVTDKQDALDFKK, peptide start residue: 791) | -1.83 |
| EIF3B (peptide sequence: PRPPTLLSQEQIK, peptide start residue: 706) (UniProt P55884) | 0.691 |
